Bioassay records: PubChem, several laboratories
UHRF1 MBD2 ctr – blocks human UHRF1 binding to methylated DNA. hit rate 0.75% among 370,000. AID 687016. UHRF1 binding to methylated oligo, TR-FRET. inhibition, % at 4.4 µM; in the data active = inhibition above about 21%;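 note: UHRF1 SRA domain binding a hemimethylated CpG hairpin DNA probe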
MBD2 DNA inh – MBD2-methylated oligo binding inhibition. Q9UBB5. TR-FRET, MBD2 binding to methylated oligonucleotide. inhibition, % at 4.4 µM. hit rate 0.31% among 370,000; in the data active = inhibition above about 13%
Target sequence (Q9UBB5 whole entry, looked up): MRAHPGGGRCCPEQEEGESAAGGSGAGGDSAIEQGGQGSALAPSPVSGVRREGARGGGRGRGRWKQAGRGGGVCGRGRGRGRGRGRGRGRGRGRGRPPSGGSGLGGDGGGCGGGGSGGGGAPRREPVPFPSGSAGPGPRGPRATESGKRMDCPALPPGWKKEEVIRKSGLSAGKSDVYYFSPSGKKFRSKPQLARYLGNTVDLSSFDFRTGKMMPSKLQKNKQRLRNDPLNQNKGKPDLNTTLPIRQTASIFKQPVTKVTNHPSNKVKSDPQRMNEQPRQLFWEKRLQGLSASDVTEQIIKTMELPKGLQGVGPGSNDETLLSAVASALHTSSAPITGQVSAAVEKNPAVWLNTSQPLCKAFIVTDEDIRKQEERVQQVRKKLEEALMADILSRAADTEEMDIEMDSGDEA
Neddyl block – inhibitors of human cullin neddylation; P61081+Q13564; TR-FRET cullin neddylation, biochemical; calls only at 25 µM; hit rate 0.58% among 360,000; AID 651699; in the data active = inhibition above about 36%
UBC13 polyUb – inhibitors of human UBC13 polyubiquitin chain formation; hit rate 0.47% among 330,000; P61088; TR-FRET; inhibition, % at 20 µM; AID 485273; in the data active = inhibition above about 45%, passing the limit was not always enough
Target sequence (P61088 whole entry, looked up): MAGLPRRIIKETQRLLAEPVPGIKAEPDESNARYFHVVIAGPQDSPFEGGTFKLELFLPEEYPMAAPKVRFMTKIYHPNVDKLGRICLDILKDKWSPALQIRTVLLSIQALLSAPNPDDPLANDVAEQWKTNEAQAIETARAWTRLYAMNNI
Neddyl inh conf – cullin neddylation inhibition, confirmation; shares compounds with Neddyl block; TR-FRET cullin neddylation biochemical assay; calls only at 25 µM; hit rate 13% among 1,800; in the data active = inhibition above about 40%;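 note: neddylation substrate is the cullin 1 ring ligase complex with SKP2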
Numbers stand for hits; - = inactive; . = not tested or not shown; + = active, no number. Compounds with a hit are over-represented: about 1.8% of the library has one in this group of screens.

SMILES	UHRF1 MBD2 ctr	MBD2 DNA inh	Neddyl block	UBC13 polyUb	Neddyl inh conf
Cc1cnc(NC(=O)c2ccc(-c3nc4ccccc4s3)o2)s1	-	-	+	-	-
O=C(COC(=O)c1nc(Cl)ccc1Cl)Nc1ccc(Cl)cc1	-	-	-	-	.
Cc1c(CCCC(=O)O)sc(N)c1C(=O)c1cccc(C(F)(F)F)c1	-	-	-	-	.
Cc1nc2c(C#N)cnn2c2c1CCN2CC1CCCO1 (centres undefined)	-	-	+	-	-
COC(=O)c1ccccc1N/C=C1\CCc2c(c(C)nn2-c2ccccn2)C1=O	-	-	+	-	-
O=C(NC12CC3CC(CC(C3)C1)C2)c1ccc(-c2cccc(Cl)c2)o1	21.4	-	-	-	.
CCCN(CCC)CCCNC(=O)c1cc2c(-c3ccc(OC)c(OC)c3)nn(C)c2s1	23	-	+	-	-
Cc1ccc(NC(=O)COC(=O)Cn2c(C)csc2=O)cc1C	-	-	-	-	.
COCCCn1c(=O)c2sccc2n2c(CCCC(=O)NCc3ccc(F)cc3)nnc12	-	-	+	-	-
COc1ccc(-c2[nH]ncc2/C=C(/C#N)C(=O)NC2CCCCCC2)cc1	-	-	+	-	-
CN(c1ccccc1)S(=O)(=O)c1cccc(NC(=O)Cc2n[nH]c(=O)c3ccccc23)c1	-	-	-	-	.
CCCOc1ccc(-c2c(C(=O)N/N=C(\C)c3ccco3)nnn2-c2nonc2N)cc1	-	-	+	-	-
O=C1CCC/C=C\C[C@@H](CC(=O)N(CCO)Cc2ccccc2)C(=O)N[C@H](c2ccccc2)CO1	22.1	-	-	-	.
COc1ccc(-c2cc(-c3ccco3)[nH]c(=O)c2C#N)cc1	-	-	+	-	-
CCOC(=O)c1nsnc1NCCSC(=N)N	-	-	+	-	-
O=c1cc(-c2ccccc2)c2ccc(O)c(CN3CCCCC3)c2o1	-	-	+	-	-
CCSC1=N/C(=C\c2ccccc2)C(=O)N1c1ccc(OC)cc1	-	-	.	-	.
NC(=O)c1cccc(N=Cc2cc(Cl)cc(Cl)c2O)c1	-	-	+	.	-
COc1cc(/C=C2\SC(=S)N(CC(=O)O)C2=O)ccc1OS(=O)(=O)c1ccc(C)cc1	25.9	-	-	-	.
CC(CO)NS(=O)(=O)c1cc(Cl)ccc1F (centres undefined)	26	-	-	.	.
COc1ccc(Cc2nnc(NC(=O)Nc3cccc(OC)c3)s2)cc1	-	-	-	-	.
CCSC1=C(C#N)C2(CCCCC2)C2=C(CC(C)(C)CC2=O)N1	-	-	+	-	-
Nc1ccc(C(=O)N/N=C2\CCCc3c2[nH]c2ccccc32)cc1	-	-	+	-	-
Cc1ccc(-c2nc(CS(=O)(=O)CC(=O)N3CCN(C)CC3)c(C)o2)cc1	-	-	-	-	.
CCN1CCN(Cc2ccc(NC(=O)c3ccc(C)c(NC(=O)c4nccn4C)c3)cc2C(F)(F)F)CC1	-	-	-	-	.
SMILES	UHRF1 MBD2 ctr	MBD2 DNA inh	Neddyl block	UBC13 polyUb	Neddyl inh conf
O=c1c(CO)cc(CO)cc(CO)c1O	-	-	-	-	.
CCOc1ccccc1NC(=O)/C=C/c1ccc(S(=O)(=O)N2CCOCC2)cc1	-	-	-	-	.
CC(C)CN1C(=O)c2ccc(NC(=O)C3CC3)cc2C1=O	-	-	+	-	-
CCSC(SCC)[C@H](O)[C@@H](O)[C@H](O)[C@H](O)CO	-	-	-	-	.
CCc1cc2c(C)cc(=O)oc2cc1OC(=O)C1CCCN1C(=O)OC(C)(C)C (centres undefined)	.	.	.	-	.
CC1(C)Cc2c(sc(NC(=O)c3ccc4ncsc4c3)c2C(N)=O)C(C)(C)N1	-	-	-	-	.
COc1cc(C2NC(=O)c3ccccc3O2)ccc1OC(C)C (centres undefined)	-	-	-	-	.
Cc1ccc(CNC(=O)CSCc2ccc(F)cc2)cc1	-	-	-	-	.
CN(CC(=O)Nc1cccc2ccccc12)C(=O)c1ccc(F)cc1F	29.0	-	-	-	.
S=c1[nH]nc(-c2cc(-c3ccccc3)n[nH]2)n1/N=C/c1ccc(Cl)c(Cl)c1	-	-	+	-	-
O=C(N[C@H](C(=O)N1CCC[C@H]1C(=O)NCCc1ccccc1Cl)C1CCCCC1)c1cccs1	-	-	.	.	.
S=C(Nc1ccc2nsnc2c1)N1CCCCCC1	-	-	+	-	-
O=C1C2C3C=CC(C2C(=O)N1c1nccs1)C1C(=O)N(c2nccs2)C(=O)C31 (centres undefined)	-	-	-	-	.
O=C(Nc1ccccn1)C1CCN(S(=O)(=O)c2ccc3c(c2)OCCCO3)CC1	-	-	-	-	.
O=C(O)c1ccc2c3c(cccc13)C(=O)N(c1ccccc1)C2=O	-	-	-	-	.
COC(=O)c1sccc1NC(=O)c1csc(C)c1	21.9	-	-	-	.
COc1cccc(NC(=S)N(CCCN2CCC(C)CC2)Cc2cccs2)c1	-	-	-	-	.
CC1Oc2ccccc2C=C1/C=N/NC(=O)c1ccccc1O (centres undefined)	-	-	+	-	-
CCOC(=O)c1nonc1NC(C)=O	-	-	-	-	.
Cc1cc(Cl)nc(Cl)c1C(=O)NC(=O)NCCC(C)C	-	-	-	-	.
Cc1ccn2c(=O)c(C(=O)NCCCN3CCCCC3C)c(O)nc2c1 (centres undefined)	.	.	+	-	-
CCOc1ccccc1CNc1ccc(N2CCOCC2)c(C(=O)O)c1	.	.	+	-	-
CCOC(=O)C1=C(C)NC2=C(C(=O)CCC2)C1c1cccnc1 (centres undefined)	-	-	.	-	.
COc1ccc(O)c(/C=N/NC(=O)CN2CCS(=O)(=O)CC2)c1	-	-	+	-	-
S=C(c1ccccc1)N1CCN(c2ccccc2)CC1	-	-	-	.	.
SMILES	UHRF1 MBD2 ctr	MBD2 DNA inh	Neddyl block	UBC13 polyUb	Neddyl inh conf
Cc1ccn2c(=O)c(C(=O)NC3CCCCC3C)c(O)nc2c1 (centres undefined)	-	-	+	-	-
COc1cc(/C=N/NC(=O)c2cc(-c3ccco3)nc3ccccc23)cc(OC)c1O	-	-	-	-	.
N/C(=N\N=C\c1cccs1)SC1CC(=O)N(c2cccc([N+](=O)[O-])c2)C1=O (centres undefined)	-	-	-	-	.
Cc1ccc(CNC(=O)c2cc(C3CC3)nc3c2cnn3C(C)C)cc1	-	-	+	-	-
CC1CCN(C(=O)Nc2ccc3nsnc3c2)CC1	-	-	+	-	+
Cc1cc(=O)n2c3c(sc2n1)C(=O)N(Cc1ccccc1)C3=O	.	.	.	-	.
CCc1ccc(C(CC(=O)O)N2Cc3ccccc3C2=O)cc1 (centres undefined)	-	-	-	-	.
O=C(/C=C/c1cccc(F)c1)N1CCN(c2ncccn2)CC1	-	-	-	-	.
O=C1SC(SCc2ccccc2)=N/C1=C\c1ccc(C(=O)O)cc1	-	-	-	-	.
Cc1ccc(/C=N/NC(=S)NCCc2ccccc2)s1	-	-	+	-	.
COc1cc(OC)c(C2=NOC(C(=O)NCc3ccc4c(c3)OCO4)C2)cc1Cl (centres undefined)	-	-	-	-	.
O=C(Cn1ccccc1=O)c1ccc(Cl)cc1	-	-	-	-	.
CCCCN(C(=O)CSc1nc2ccccc2n1CC)C1CCS(=O)(=O)C1 (centres undefined)	-	-	-	-	.
CCOC(=O)c1cc(NCc2cccs2)ccc1N1CCOCC1	-	-	+	-	-
Clc1cccc(Cc2c(C3CCCCC3)nc3ccc(Br)cn23)c1	-	-	-	.	.
